Counter-ions that a name gives are not always drawn.
Legend:
Details in all cases: 20 µM; incubation time: 27 h, anaerobic, 37 °C;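 for the amine columns active = adjusted P below 0.05 in both replicates with a change the same way and a mean fold change under 0.8 or over 1.25; inactive = the rest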
[1] = tested on: Clostridium sporogenes DSM 1664; experiment: growth (OD595) fold change vs plate DMSO controls (fold change (ratio)); higher = more growth
In short: (§1)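 To obtain OD, 595 nm absorbance readings were blank-subtracted, corrected for compound background using 20 µM compound solutions in water, and multiplied by a calibration factor of 5. They came from 96-well mGAM cultures grown anaerobically for 27 h at 37 °C and shaken before reading. Growth is the fold change relative to the median of plate DMSO controls. Two biological replicates were averaged, and fold changes above 1.5 were set to NA.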

Escherichia coli IAI1 [2] = experiment: as above
In short: as §1

[3] = tested on: Klebsiella aerogenes DSM 30053; experiment: as above
In short: as §1

[4] = tested on: Ruminococcus gnavus DSM 108212; experiment: as above
In short: as §1

[5] = tested on: Klebsiella aerogenes DSM 30053; experiment: fold change of Histamine concentration vs plate DMSO controls (fold change (ratio)); higher = more amine produced, active = hit call of the paper (significant change in both replicates, either direction)
In short: (§2)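 Using LC–triple-quadrupole MS with dynamic MRM, amines were quantified against external calibration curves and corrected for drift within each batch. Samples were whole anaerobic mGAM cultures of four gut strains, grown 27 h at 37 °C from OD 0.1 before 1:1 dilution, extracted with cold acetonitrile/methanol containing 0.1% formic acid and centrifuged. Compounds were present at 20 µM final (sweeteners at 50 µM final). The numbers are fold changes versus plate DMSO controls, each the mean of 2 biological replicates.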

[6] = tested on: Clostridium sporogenes DSM 1664; experiment: fold change of Tryptamine concentration vs plate DMSO controls (fold change (ratio)); higher = more amine produced, active = hit call of the paper (significant change in both replicates, either direction)
In short: as §2

[7] = tested on: Ruminococcus gnavus DSM 108212; experiment: as above
In short: as §2

Escherichia coli IAI1 [8] = experiment: fold change of Putrescine concentration vs plate DMSO controls (fold change (ratio)); higher = more amine produced, active = hit call of the paper (significant change in both replicates, either direction)
In short: as §2

[9] = tested on: Klebsiella aerogenes DSM 30053; experiment: as above
In short: as §2

Escherichia coli IAI1 [10] = experiment: fold change of Cadaverine concentration vs plate DMSO controls (fold change (ratio)); higher = more amine produced, active = hit call of the paper (significant change in both replicates, either direction)
In short: as §2

[11] = tested on: Klebsiella aerogenes DSM 30053; experiment: as above
In short: as §2

[12] = tested on: Ruminococcus gnavus DSM 108212; experiment: fold change of 2-Phenylethylamine concentration vs plate DMSO controls (fold change (ratio)); higher = more amine produced, active = hit call of the paper (significant change in both replicates, either direction)
In short: as §2

NC(=O)CN1CCCC1=O [Piracetam]
growth [1]: 1.08 | growth (Escherichia coli IAI1 [2]): 0.995 | growth [3]: 0.984 | growth [4]: 1.11 | fold change of Histamine concentration [5]: 1.04 (inactive) | fold change of Tryptamine concentration [6]: 1.01 (inactive) | fold change of Tryptamine concentration [7]: 1.02 (inactive) | fold change of Putrescine concentration (Escherichia coli IAI1 [8]): 1.04 (inactive) | fold change of Putrescine concentration [9]: 1.01 (inactive) | fold change of Cadaverine concentration (Escherichia coli IAI1 [10]): 0.997 (inactive) | fold change of Cadaverine concentration [11]: 0.985 (inactive) | fold change of 2-Phenylethylamine concentration [12]: 1.01 (inactive)

CN1[C@@H]2C[C@@H](OC(=O)[C@H](CO)c3ccccc3)C[C@H]1[C@@H]1O[C@@H]12 [Scopolamine hydrochloride]
growth [1]: 1.07 | growth (Escherichia coli IAI1 [2]): 1.01 | growth [3]: 1.03 | growth [4]: 1.08 | fold change of Histamine concentration [5]: 0.953 (inactive) | fold change of Tryptamine concentration [6]: 1.2 (inactive) | fold change of Tryptamine concentration [7]: 1.08 (inactive) | fold change of Putrescine concentration (Escherichia coli IAI1 [8]): 1.17 (inactive) | fold change of Putrescine concentration [9]: 0.965 (inactive) | fold change of Cadaverine concentration (Escherichia coli IAI1 [10]): 0.948 (inactive) | fold change of Cadaverine concentration [11]: 1.02 (inactive) | fold change of 2-Phenylethylamine concentration [12]: 1.12 (inactive)

CCCCCCCCCCCCN=C(N)N
growth [1]: 1.1 | growth (Escherichia coli IAI1 [2]): 0.995 | growth [3]: 1.02 | growth [4]: 1.19 | fold change of Histamine concentration [5]: 1.03 (inactive) | fold change of Tryptamine concentration [6]: 0.927 (inactive) | fold change of Tryptamine concentration [7]: 0.896 (inactive) | fold change of Putrescine concentration (Escherichia coli IAI1 [8]): 1.01 (inactive) | fold change of Putrescine concentration [9]: 1.06 (inactive) | fold change of Cadaverine concentration (Escherichia coli IAI1 [10]): 0.951 (inactive) | fold change of Cadaverine concentration [11]: 1.03 (inactive) | fold change of 2-Phenylethylamine concentration [12]: 0.893 (inactive)

CC(CCc1ccccc1)NC(C)C(O)c1ccc(O)cc1 (stereo unspecified) [Nylidrin]
growth [1]: 0.853 | growth (Escherichia coli IAI1 [2]): 1.13 | growth [3]: 1.21 | growth [4]: 1 | fold change of Histamine concentration [5]: 1 (inactive) | fold change of Tryptamine concentration [6]: 0.986 (inactive) | fold change of Tryptamine concentration [7]: 0.929 (inactive) | fold change of Putrescine concentration (Escherichia coli IAI1 [8]): 1.03 (inactive) | fold change of Putrescine concentration [9]: 1.05 (inactive) | fold change of Cadaverine concentration (Escherichia coli IAI1 [10]): 0.961 (inactive) | fold change of Cadaverine concentration [11]: 1.02 (inactive) | fold change of 2-Phenylethylamine concentration [12]: 0.902 (inactive)

O=[N+]([O-])c1cc(C(F)(F)F)c(Cl)c([N+](=O)[O-])c1Nc1ncc(C(F)(F)F)cc1Cl
growth [1]: 0.825 | growth (Escherichia coli IAI1 [2]): 0.986 | growth [3]: 0.991 | growth [4]: 1.18 | fold change of Histamine concentration [5]: 1.07 (inactive) | fold change of Tryptamine concentration [6]: 0.464 (inactive) | fold change of Tryptamine concentration [7]: 0.887 (inactive) | fold change of Putrescine concentration (Escherichia coli IAI1 [8]): 1.05 (inactive) | fold change of Putrescine concentration [9]: 1.05 (inactive) | fold change of Cadaverine concentration (Escherichia coli IAI1 [10]): 1.15 (inactive) | fold change of Cadaverine concentration [11]: 1.02 (inactive) | fold change of 2-Phenylethylamine concentration [12]: 0.826 (inactive)

COc1ccc(C(=CC(=O)N2CCOCC2)c2ccc(Cl)cc2)cc1OC (mixture of isomers)
growth [1]: 1.18 | growth (Escherichia coli IAI1 [2]): 1.01 | growth [3]: 1.01 | growth [4]: 0.966 | fold change of Histamine concentration [5]: 1.01 (inactive) | fold change of Tryptamine concentration [6]: 1.11 (inactive) | fold change of Tryptamine concentration [7]: 1.08 (inactive) | fold change of Putrescine concentration (Escherichia coli IAI1 [8]): 0.946 (inactive) | fold change of Putrescine concentration [9]: 0.965 (inactive) | fold change of Cadaverine concentration (Escherichia coli IAI1 [10]): 0.929 (inactive) | fold change of Cadaverine concentration [11]: 1.06 (inactive) | fold change of 2-Phenylethylamine concentration [12]: 1.09 (inactive)

COP(N)(=O)SC (stereo unspecified)
growth [1]: 1.17 | growth (Escherichia coli IAI1 [2]): 1.07 | growth [3]: 1.12 | growth [4]: 1.01 | fold change of Histamine concentration [5]: 0.935 (inactive) | fold change of Tryptamine concentration [6]: 0.998 (inactive) | fold change of Tryptamine concentration [7]: 1.05 (inactive) | fold change of Putrescine concentration (Escherichia coli IAI1 [8]): 1.05 (inactive) | fold change of Putrescine concentration [9]: 1.01 (inactive) | fold change of Cadaverine concentration (Escherichia coli IAI1 [10]): 0.966 (inactive) | fold change of Cadaverine concentration [11]: 1.02 (inactive) | fold change of 2-Phenylethylamine concentration [12]: 1.06 (inactive)

CCC1(c2ccc(N)cc2)CCC(=O)NC1=O (stereo unspecified) [Glutethimide, para-amino]
growth [1]: 0.956 | growth (Escherichia coli IAI1 [2]): 1.01 | growth [3]: 0.979 | growth [4]: 1.14 | fold change of Histamine concentration [5]: 1.12 (inactive) | fold change of Tryptamine concentration [6]: 1.02 (inactive) | fold change of Tryptamine concentration [7]: 1.04 (inactive) | fold change of Putrescine concentration (Escherichia coli IAI1 [8]): 0.992 (inactive) | fold change of Putrescine concentration [9]: 1.02 (inactive) | fold change of Cadaverine concentration (Escherichia coli IAI1 [10]): 0.974 (inactive) | fold change of Cadaverine concentration [11]: 0.993 (inactive) | fold change of 2-Phenylethylamine concentration [12]: 1 (inactive)

O=[N+]([O-])O[C@H]1CO[C@H]2[C@@H]1OC[C@H]2O[N+](=O)[O-] [Isosorbide dinitrate]
growth [1]: 0.818 | growth (Escherichia coli IAI1 [2]): 1.09 | growth [3]: 1.08 | growth [4]: 1.25 | fold change of Histamine concentration [5]: 0.954 (inactive) | fold change of Tryptamine concentration [6]: 1.03 (inactive) | fold change of Tryptamine concentration [7]: 1 (inactive) | fold change of Putrescine concentration (Escherichia coli IAI1 [8]): 1.06 (inactive) | fold change of Putrescine concentration [9]: 0.97 (inactive) | fold change of Cadaverine concentration (Escherichia coli IAI1 [10]): 0.94 (inactive) | fold change of Cadaverine concentration [11]: 1.02 (inactive) | fold change of 2-Phenylethylamine concentration [12]: 1.06 (inactive)

CN(C)[C@@H]1C(=O)C(C(N)=O)=C(O)[C@@]2(O)C(=O)C3=C(O)c4c(O)cccc4[C@@](C)(O)[C@H]3C[C@@H]12 [Tetracycline hydrochloride]
growth [1]: 0.00861 | growth (Escherichia coli IAI1 [2]): 0.0722 | growth [3]: 0.0623 | growth [4]: 0.735 | fold change of Histamine concentration [5]: 0.0521 (active) | fold change of Tryptamine concentration [6]: 0.024 (active) | fold change of Tryptamine concentration [7]: 0.799 (inactive) | fold change of Putrescine concentration (Escherichia coli IAI1 [8]): 0.291 (inactive) | fold change of Putrescine concentration [9]: 0.481 (inactive) | fold change of Cadaverine concentration (Escherichia coli IAI1 [10]): 0.148 (active) | fold change of Cadaverine concentration [11]: 0.411 (inactive) | fold change of 2-Phenylethylamine concentration [12]: 0.86 (inactive)

N#Cc1sc2c(=O)c3ccccc3c(=O)c=2sc1C#N
growth [1]: 1.14 | growth (Escherichia coli IAI1 [2]): 1.02 | growth [3]: 0.963 | growth [4]: 1.01 | fold change of Histamine concentration [5]: 0.994 (inactive) | fold change of Tryptamine concentration [6]: 0.877 (inactive) | fold change of Tryptamine concentration [7]: 0.906 (inactive) | fold change of Putrescine concentration (Escherichia coli IAI1 [8]): 1.02 (inactive) | fold change of Putrescine concentration [9]: 1.01 (inactive) | fold change of Cadaverine concentration (Escherichia coli IAI1 [10]): 1.02 (inactive) | fold change of Cadaverine concentration [11]: 0.992 (inactive) | fold change of 2-Phenylethylamine concentration [12]: 0.827 (inactive)

Cc1cccc2sc3nncn3c12
growth [1]: 0.977 | growth (Escherichia coli IAI1 [2]): 1 | growth [3]: 0.981 | growth [4]: 1 | fold change of Histamine concentration [5]: 0.973 (inactive) | fold change of Tryptamine concentration [6]: 0.982 (inactive) | fold change of Tryptamine concentration [7]: 0.98 (inactive) | fold change of Putrescine concentration (Escherichia coli IAI1 [8]): 0.99 (inactive) | fold change of Putrescine concentration [9]: 0.997 (inactive) | fold change of Cadaverine concentration (Escherichia coli IAI1 [10]): 1.03 (inactive) | fold change of Cadaverine concentration [11]: 0.995 (inactive) | fold change of 2-Phenylethylamine concentration [12]: 0.992 (inactive)

CC(=O)O[C@H]1C[C@@H]2CC[C@@H]3[C@H](CC[C@@]4(C)[C@H]3C[C@H]([N+]3(C)CCCCC3)[C@@H]4OC(C)=O)[C@@]2(C)C[C@@H]1[N+]1(C)CCCCC1 [Pancuronium bromide]
growth [1]: 0.918 | growth (Escherichia coli IAI1 [2]): 1.08 | growth [3]: 1.1 | growth [4]: 1.08 | fold change of Histamine concentration [5]: 0.905 (inactive) | fold change of Tryptamine concentration [6]: 1.04 (inactive) | fold change of Tryptamine concentration [7]: 1.07 (inactive) | fold change of Putrescine concentration (Escherichia coli IAI1 [8]): 1.07 (inactive) | fold change of Putrescine concentration [9]: 0.983 (inactive) | fold change of Cadaverine concentration (Escherichia coli IAI1 [10]): 0.957 (inactive) | fold change of Cadaverine concentration [11]: 1.03 (inactive) | fold change of 2-Phenylethylamine concentration [12]: 1.08 (inactive)

Source: the supplement of paper PMC12494721
